Data: PubChem BioAssay (NCATS)
A number with no mark means an inactive call. Records with an inconclusive call do not appear. Where a call stands in place of a potency, no number is given. Calls of active or inactive are those of the source. The call rests on the fitted dose curve; in most records, active means well fitted curve in the direction sought with a large enough effect; inconclusive means small, poorly fitted or top-dose-only effect, or another doubt; inactive means no such curve, though single readings can be large; an effect the other way counts as inactive or inconclusive. Where a SMILES comes first, the peptide text is derived from it. The star is where a group is joined. Cbz = O=C(OCc1ccccc1)*; CH2Cl = ClC*

Assays:
[1] = biological target: Glutathione peroxidase 1 (Homo sapiens) (UniProt P07203); test: Primary qHTS Assay for Inhibitors of Recombinant Selenoprotein Glutathione Peroxidase 1 (GPX1) (AID 1845191); further: nearly all actives have a fitted effect of over 65% in size
How it was run: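 GPX1 10 nM, GR 100 nM, GSH 1 mM, NADPH 0.5 mM, CHP 0.5 mM (final). 30-min cpd preincubation, RT. Ex340/Em450 read t=0, t=15 min.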

[2] = biological target: Phospholipid hydroperoxide glutathione peroxidase GPX4 (Homo sapiens) (UniProt P36969); test: Primary qHTS Assay for Inhibitors of Recombinant Selenoprotein Glutathione Peroxidase 4 (GPX4) (AID 1845192); further: nearly all actives have a fitted effect of over 65% in size; on activity change, negative = inhibition: series mostly up to about 50 µM
How it was run: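 qHTS, GR-coupled: GPX4 200 nM + cpd 30 min RT → GSH 1 mM, NADPH 0.5 mM, GR 100 nM → CHP 0.5 mM start; fluor 340/450 at t0 and t15 min; no-enzyme wells as control.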

[3] = biological target: Luciferin 4-monooxygenase (Photinus pyralis) (UniProt P08659); test: Primary firefly luciferase (FLuc) qHTS assay for identification of artifact compounds. (AID 1845220); further: nearly all actives have a fitted effect of over 60% in size; on activity change, negative = inhibition: series mostly up to about 54 µM
How it was run: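 In this counter-screen for luciferase artifacts, test compounds met substrate (10 uM each luciferin and ATP) before 10 nM enzyme started the reaction. Light output was measured 5 min later.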

[4] = Primary fluorescence-based thiol-reactive (MSTI) qHTS assay for identification of artifact compounds. (AID 1845221); further: nearly all actives have a fitted effect of over 65% in size; further: potency means the concentration at half of the fitted maximal effect;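 on activity change, negative = thiol reactive: series mostly up to about 54 µM; thiol-reactive compounds lower the probe fluorescence signal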
How it was run: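 Curve-fitted percent inhibition (4-parameter Hill) derived from fluorescence, Ex 525/Em 598 nm, scaled with Acetyl-MSTI and MSTI; 1 h incubation at room temperature.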

[5] = system: Nanoluciferase (engineered Oplophorus gracilirostris luciferase); test: Primary Nanoluciferase (NLuc) qHTS assay for identification of artifact compounds. (AID 1845222);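 further: NLuc secreted into diluted conditioned medium of S16 cells; series mostly up to about 54 µM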
How it was run: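 Using secreted nanoluciferase in S16 culture medium (0.22 um filtered, 1:55 dilution), compounds were preincubated 15 min at RT. Signal was generated with Nano-Glo reagent (1:100) over 5 min.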

Chain of Phospholipid hydroperoxide glutathione peroxidase GPX4 (Homo sapiens) (P36969 whole entry, looked up): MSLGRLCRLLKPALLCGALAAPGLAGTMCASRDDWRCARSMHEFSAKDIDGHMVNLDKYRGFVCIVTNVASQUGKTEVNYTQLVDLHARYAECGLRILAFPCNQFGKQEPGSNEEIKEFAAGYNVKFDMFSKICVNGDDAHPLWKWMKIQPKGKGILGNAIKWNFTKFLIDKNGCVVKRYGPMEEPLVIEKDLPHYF
Chain of Glutathione peroxidase 1 (Homo sapiens) (P07203 whole entry, looked up): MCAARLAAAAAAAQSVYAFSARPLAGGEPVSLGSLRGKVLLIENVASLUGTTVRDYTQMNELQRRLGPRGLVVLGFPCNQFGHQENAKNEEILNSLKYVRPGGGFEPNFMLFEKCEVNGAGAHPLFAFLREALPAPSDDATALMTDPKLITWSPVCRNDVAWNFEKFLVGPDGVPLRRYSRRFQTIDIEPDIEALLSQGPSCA

SMILES	Potency [1]	Potency [2]	Potency [3]	Potency [4]	Potency [5]	activity change, negative = inhibition [3]	activity change, negative = thiol reactive [4]	activity, negative = inhibition [5]
O=C(c1ccccc1)c1c(O)cc(O)cc1O[C@@H]1O[C@H](CO)[C@@H](O)[C@H](O)[C@H]1O	inactive	inactive	inactive	13.1 µM (active)	inactive			
COc1ccc(C#Cc2ccc(C(=O)N3CCC[C@@H](CO)C3)cc2)cc1	inactive	inactive	inactive	inactive	inactive			
C=C(C)C(=O)O[C@H]1/C(C=O)=C\CC/C(CO)=C/[C@H]2OC(=O)C(=C)[C@@H]2[C@@H]1OC	inactive	inactive	inactive	3.69 µM (active)	inactive			
COC1CC(=O)C23C(=O)NC(Cc4c[nH]c5ccccc45)C2C(C)C2(C)OC2C3/C=C/CC(C)CC1O (stereo not given)	inactive	inactive	inactive	inactive	inactive			
C/C(=C/C=C\C=C\Cc1cnco1)[C@@H](O)C(C)(C)C(N)=O	inactive	inactive	inactive	inactive	inactive			
CC(=O)OCC(=O)[C@@]12O[C@@H]1C[C@H]1[C@@H]3CC=C4C[C@@H](O)CC[C@]4(C)[C@H]3CC[C@@]12C	inactive	inactive	inactive	inactive	inactive			
CC(C)C[C@H](NC(=O)CNC(=O)OCc1ccccc1)C(=O)N[C@@H](Cc1ccccc1)C(=O)CCl (Cbz-Gly-Leu-Phe-CH2Cl)	inactive	inactive	inactive	inactive	inactive			
CC1OC2OC(=O)C3(C)CC4C5(CO5)C5=CC(=O)OC(C)(C)C5=CC(=O)C4(C)C(C1=O)C23 (stereo not given)	inactive	inactive	inactive	1.03 µM (active)	inactive			
C[C@]12CC[C@@H]3c4ccc(O)c(O)c4CC[C@H]3[C@@H]1CCC2=O	inactive	inactive	inactive	0.947 µM (active)	inactive			
C/C=C(\C)C(=O)OC1C(C)C2(O)C(C=C(CO)CC3(O)C(=O)C(C)=CC32)C2C(C)(C)C12OC(C)=O (stereo not given)	inactive	inactive	inactive	inactive	inactive			
COc1cc(NC(=O)c2cc(C3CC3)on2)c(OC)cc1Cl	inactive	inactive	inactive	inactive	inactive			
COc1cc(C(N)=O)nc(-c2ccccn2)c1O	inactive	inactive	inactive	23.8 µM (active)	inactive			
CCCc1cc(C)[nH]c(=O)c1CNC(=O)c1cc(-c2ccnc(N3CCN(C)CC3)c2)cc2c1cnn2C(C)C	inactive	inactive	inactive	inactive	inactive			
CNCCN1CCC(c2cc(CN(C)C(=O)c3cccc(Oc4ccccc4)c3)ccn2)CC1	inactive	inactive	inactive	inactive	inactive			
COc1ccc(Cl)c(Nc2ncnc3cc(OCC4CCN(C)CC4)c(OC)cc23)c1	inactive	inactive	inactive	inactive	inactive			
COc1cc(Br)c(S(=O)(=O)Nc2ccc(Cl)c(O[C@@H]3CCN(C)C3)c2)cc1OC	inactive	inactive	inactive	inactive	inactive			
C[C@@H](NC(=O)[C@H](O)c1cc(F)cc(F)c1)C(=O)N[C@@H]1C(=O)N(C)c2ccccc2-c2ccccc21	inactive	inactive	inactive	inactive	inactive			
O=C(Nc1nc2cc(C(F)(F)F)cc(NC3CC3)n2n1)c1cccnc1	inactive	inactive	inactive	inactive	inactive			
COC1CC/C=C(\C)C(=O)Nc2cc(O)cc(c2)CC(C)CC(OC)C(O)C(C)/C=C(\C)C1OC(N)=O (stereo not given)	inactive	inactive	inactive	inactive	inactive			
C=C1C(OC2OC(CO)C(O)C(O)C2O)CC2C(C)(C)C(O)CCC2(C)C1CC/C(C)=C\COC(=O)CC(=O)O (stereo not given)	inactive	inactive	inactive	inactive	inactive			
CCCC(CCC)C(=O)Nc1ccn([C@@H]2O[C@H](CO)[C@@H](O)C2(F)F)c(=O)n1	inactive	inactive	inactive	inactive	inactive			
COc1c(C)cnc(Cn2cc(C#CCC(C)(C)O)c3c(Cl)nc(N)nc32)c1C	inactive	inactive	inactive	inactive	inactive			
CC(=O)O[C@@H]1CC2C(C)(C)C(=O)C=C[C@]2(C)C2CC[C@@]3(C)[C@H](c4ccoc4)OC(=O)[C@H]4O[C@]43[C@@]21C (stereo not given in full)	inactive	inactive	inactive	inactive	inactive			
COc1ccc(CCc2nc3c(C)c(-c4c(C)noc4C)c(C)cc3n2CCN2CCOCC2)cc1	inactive	inactive	inactive	inactive	inactive			
CC(=O)N[C@H]1[C@H](O[C@H]2CC[C@@]3(C)C(CC[C@]4(C)C3CC=C3C5CC(C)(C)CC[C@]5(C(=O)O)C(O)C[C@]34C)C2(C)C)O[C@H](CO[C@@H]2O[C@H](C)[C@H](O)[C@H](O)[C@H]2O[C@@H]2OC[C@@H](O)[C@H](O)[C@H]2O)[C@@H](O)[C@@H]1O (stereo not given in full)	inactive	inactive				-2.09% [at 11.6 µM]	111% [at 11.5 µM]	3.71% [at 11.6 µM]
